A selection: hits, their analogues and other compounds. The true share with any hit is near 18%.
LDHA inh = LDHA (human) enzyme inhibition; purified LDHA, NADH/diaphorase-resazurin fluorescence; active compounds read low; activity change, % (values are at about 110 or 230 µM); actives 0.15% (n = 480,000); AID 1347041; in the data active means activity change below about -30%; inconclusive means mostly about -25% to -30%
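LDH5 2 nM; NADH 0.06 mM, pyruvate 0.2 mM; 200 mM Tris pH 7.4, EDTA, Tween-20; 5 min RT. Detection: diaphorase 0.133 mg/mL + resazurin 37 µM, fluorescence ex540/em590 at 0 and 20 min; normalized to enzyme-free and DMSO wells.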
RORgamma inh = inhibitors of mouse ROR gamma transcriptional activity | P51450 | Potency, µM (top dose mostly 53.6 µM), actives largely listed as inhibitors | Drosophila S2 Gal4-RORgamma UAS-luciferase reporter, 20 h | actives 5.4% (n = 310,000); further: nearly all actives have a fitted effect of over 60% in size
Target sequence (P51450 whole entry, looked up, the tested form may be a part): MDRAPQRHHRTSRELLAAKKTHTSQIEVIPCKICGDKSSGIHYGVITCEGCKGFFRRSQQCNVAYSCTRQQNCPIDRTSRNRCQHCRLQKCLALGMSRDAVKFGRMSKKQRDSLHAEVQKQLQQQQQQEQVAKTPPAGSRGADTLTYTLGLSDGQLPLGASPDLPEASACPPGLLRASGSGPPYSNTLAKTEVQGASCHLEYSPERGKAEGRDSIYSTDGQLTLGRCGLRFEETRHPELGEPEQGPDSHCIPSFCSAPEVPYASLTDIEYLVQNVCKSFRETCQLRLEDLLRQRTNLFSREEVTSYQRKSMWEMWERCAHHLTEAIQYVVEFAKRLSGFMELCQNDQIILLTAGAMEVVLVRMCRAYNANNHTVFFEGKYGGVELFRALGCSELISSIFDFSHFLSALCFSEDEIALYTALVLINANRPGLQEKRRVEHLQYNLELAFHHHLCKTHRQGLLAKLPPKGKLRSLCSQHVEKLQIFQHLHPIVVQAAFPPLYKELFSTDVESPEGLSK
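Compounds are pin-transferred onto Drosophila Schneider cells expressing a copper-inducible Gal4–ROR gamma transactivation domain fusion. After 1 hr, copper sulfate is added to 700 uM final; luciferase is read 20 hr later.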
VP16 counter = counter-screen for ROR gamma inhibitors: Gal4-VP16 reporter; Drosophila S2 Gal4-VP16 UAS-luciferase, luminescence, 20 h; Potency, µM (doses to about 53.6 µM), hits mostly inhibitors; actives 3.5% (n = 310,000); AID 2546;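 further: Gal4-VP16 expression switched on by copper sulfate through the metallothionein promoter; nearly all actives have a fitted effect of over 50% in size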
TDP1 cell CPT = DT40-hTDP1 cell growth loss with CPT; actives 12% (n = 420,000); chicken DT40 Tdp1-/-;hTDP1 cells + 20 nM CPT, ATP luminescence, 48 h; AID 686979; Potency, µM (top dose mostly 46.2 µM), hits mostly inhibitors; further: nearly all actives have a fitted effect of over 55% in size
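Chicken DT40 Tdp1-/- cells complemented with human TDP1, 400 cells/well, exposed to compounds plus 20 nM camptothecin for at least 48 h at 37 C; viability read as ATP content by CellTiter-Glo luminescence.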
IL-1B inflam inh = inhibitors of inflammasome signaling (IL-1 beta secretion). THP-1 LPS/ATP IL-1B secretion, AlphaLISA, 16 h; active compounds read low. AID 743279. actives 4.7% (n = 360,000). activity change, % at 57.5 µM; in the data active means activity change below about -50%; inconclusive means mostly about -30% to -49%
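THP-1 cells pretreated 1 hr with compounds (up to 57.5 uM final), then stimulated with LPS (250 ng/mL final) plus ATP (1.25 mM final); secreted IL-1B measured by AlphaLISA after 16 hr, decreased signal indicating inhibition.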
DT40 TDP1 no CPT = qHTS for Inhibitors of human tyrosyl-DNA phosphodiesterase 1 (TDP1): qHTS in cells in absence of CPT. DT40 Tdp1-/- hTDP1 cells, no CPT, ATP luminescence, 48 h. Potency, µM (top dose mostly 46.2 µM), hits mostly inhibitors. actives 15% (n = 420,000); further: nearly all actives have a fitted effect of over 55% in size
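Growth of hTDP1-complemented DT40 Tdp1-knockout cells is measured by ATP luminescence after at least 48 hr compound exposure at 37 °C, with DMSO substituting for the 20 nM CPT used in the parallel screen.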
A number is an active result; - = inactive; ? = inconclusive; . = no result shown; [ ] = another dose, or the depositor's remark. Unless noted, the call rests on the fitted dose curve; in most records, active means well fitted curve in the direction sought with a large enough effect; inconclusive means small, poorly fitted or top-dose-only effect, or another doubt; inactive means no such curve, though single readings can be large; an effect the other way counts as inactive or inconclusive.

SMILES	LDHA inh	RORgamma inh	VP16 counter	TDP1 cell CPT	IL-1B inflam inh	DT40 TDP1 no CPT
Cc1nnc(C)c2c(C)n(-c3ccccc3)c(C)c12	-	-	-	23µM	-	23µM
COc1cccc(S(=O)(=O)Nc2ccc3c(c2)[C@@H]2C[C@H](CC(=O)NCCc4ccccc4)O[C@H](CO)[C@@H]2O3)c1	-	.	.	23µM	-	16µM
COc1cc(C2Nc3ccc(C)cc3[C@H]3OCCC[C@@H]23)cc(Br)c1O (stereo partly specified)	-	.	.	.	.	.
COc1cccc(NC(=O)c2ncc(Cl)c(Cl)c2Cl)c1	-	-	?	7.3µM	-	5.2µM
CN1C2C=C3C(C#N)=C(N)C(C#N)(C#N)[C@@H](c4cccc(F)c4)[C@@H]3C1CC2 (stereo partly specified)	-	-	-	?	-	?
S=C(Nc1ccc(Cl)cc1)NC1CC2CCC(C1)N2Cc1ccccc1 (stereo unspecified)	-	3.98µM	?	23.1µM	-98.2	16.4µM
Cc1cc(NC(=O)Cn2nnc3sc4c(c3c2=O)CCC(C(C)(C)C)C4)no1 (stereo unspecified)	-	-	-	11µM	-	?
COC(=O)C1=C(C)NC(=O)NC1c1ccc(-c2ccccc2Cl)o1 (stereo unspecified)	-	?	-	10.3µM	-	16.4µM
Nc1nonc1-n1nnc(C(=O)N/N=C/c2ccc(Cl)cc2Cl)c1CN1CCCC1	-	-	-	-	-	-
CCOC(=O)c1ccc(NC(=S)NC(=O)C2CCCC2)cc1	-	7.08µM	7.08µM	-	-	-
CCOCCCNC(=O)c1cc(-c2ccc(Br)s2)nc2ccccc12	-	-	-	-	-	?
C=CCn1c(SCC(=O)N2CCOCC2)nc2sc(C)c(C)c2c1=O	-	-	-	-	-	-
CCO/C=C/C(O)(CNC(=O)c1ccc(C(C)(C)C)cc1)C(F)(F)F (stereo unspecified)	-	-	20µM	?	-	16µM
CCCS(=O)(=O)N1CCN(c2ccc(N3CCCCC3)nn2)CC1	-	.	.	.	.	.
COc1ccc(OC)c(N(CC(=O)Nc2ccccc2)S(=O)(=O)c2ccccc2)c1	-	-	-	?	-	?
CCOC(=O)c1ccc(N2C(=O)c3n[nH]c(-c4ccco4)c3C2c2cccc(O)c2)cc1 (stereo unspecified)	-	.	.	20.6µM	.	20.6µM
C[C@@H](C(=O)NC1CCN(Cc2ccccc2)CC1)N1C(=O)N2CCc3c([nH]c4ccccc34)[C@@]2(C)C1=O	-	-	-	23.1µM	-	?
O=C(Nc1ccccc1N1CCN(C(=O)c2ccccc2)CC1)c1ccc(Cl)cc1	-	-	-	?	?	23.1µM
CCSc1nnc(NC(=O)[C@@H](NC(=O)c2ccc(C(C)(C)C)cc2)C(C)C)s1	-	-	-	26µM	-	21µM
COc1ccc2c(C)c(CCC(=O)Nc3ccccc3)c(=O)oc2c1	-	.	.	.	.	.
O=[N+]([O-])c1cc([N+](=O)[O-])c2cc3ccccc3nc2c1	-	3.16µM	2.82µM	0.259µM	-102.0	0.517µM
CCc1nc2ccccc2[nH]1	-	-	-	-	-	-
CNC(=O)NC(=O)C(C)Nc1cccc(Cl)c1C (stereo unspecified)	-	.	.	.	.	.
COC(=O)C(C)Oc1ccc2c(C)c(-c3ccc(Cl)cc3)c(=O)oc2c1 (stereo unspecified)	-	.	.	.	.	.
CSc1ccccc1OC1CCN(Cc2ccccc2)CC1	-	-	-	-	-82	?
SMILES	LDHA inh	RORgamma inh	VP16 counter	TDP1 cell CPT	IL-1B inflam inh	DT40 TDP1 no CPT
O=C(Nc1cccc2ccccc12)C(C(=O)Nc1cccc2ccccc12)C12CC3CC(CC(C3)C1)C2	-	.	.	.	.	.
C=CCSC1=N/C(=C\c2ccc(SC)cc2)C(=O)S1	-	.	.	.	.	.
COC(=O)CSc1nc2ccc(NC(C)=O)cc2s1	-	-	-	-	-52.7	-
CCc1ccc(OC(=O)c2ccccc2Br)cc1	-	.	.	.	.	.
CCNCc1ccc(-c2ccc(C(=O)OC)cc2)o1	-	.	.	.	.	.
O=C(CC(c1ccc(F)cc1)N1Cc2ccccc2C1=O)NCc1ccc(F)cc1 (stereo unspecified)	-	.	.	.	.	.
CCNC(=O)c1c(NC(=O)c2cc(-c3cc(C)cc(C)c3O)n[nH]2)sc2c1CCCC2	-	.	.	?	-	5.8µM
COc1cc(Cc2nc3ccccc3n2C(C)c2nc3ccccc3[nH]2)cc(OC)c1 (stereo unspecified)	-	.	.	18µM	-	?
N#Cc1cccnc1Oc1ccc(C(N)=O)cc1	-	.	.	.	.	.
Cc1ccccc1N1C(=O)C2C3C=CC(C2C1=O)N(C)C3=O (stereo unspecified)	-	-	-	-	-	-
CCOc1cc(NC(=S)Nc2cccc(OC)c2)c(OCC)cc1NC(=O)C1CC1	-	7.08µM	?	-	-	-
O=C1/C(=C/c2ccncc2)CCC/C1=C\c1ccncc1	-	6.3µM	5µM	2.1µM	?	0.82µM
COc1cc2c3c(c1)c(N=NC(N)=S)c(O)n3C(C)(C)C=C2C	-	2µM	4.5µM	4.6µM	-	5.2µM
CN(C)/N=C/c1ccc(Sc2ccc([N+](=O)[O-])cc2[N+](=O)[O-])o1	-	?	?	?	-	23µM
N#Cc1cccc(S(=O)(=O)N2CCN(c3ccnc4cc(Cl)ccc34)CC2)c1	-	?	?	12µM	-	12µM
CCOC(=O)N1CCN(Cc2cc(=O)oc3ccc4ccccc4c23)CC1	-	?	-	23.1µM	-	?
Cc1c(Cl)cccc1NC(=O)CSC(N)=O	-	-	-[10 µM]	20.6µM	-92.3	16.4µM
Cc1ccc(C)c(-n2nnc(C(=O)NC(C)C)c2N)c1	-	.	.	.	.	.
COc1ccc(CNC(=S)Nc2ccc(F)c(Cl)c2)cc1	-	7.08µM	?	?	-	?
COc1ccc(C(CNC(=O)CN2CCN(C(C)=O)CC2)c2c[nH]c3ccccc23)cc1 (stereo unspecified)	-	.	.	.	.	.
Cc1cccc(C)c1NC(=O)C(=O)NCC1CCCN1S(=O)(=O)c1ccccc1 (stereo unspecified)	-	.	.	?	-	12µM
COC(=O)/C=C/COc1ccccc1[N+](=O)[O-]	-	-	-	9.2µM	-	13µM
Cc1nc(C)c(-c2csc(Nc3ccccn3)n2)s1	-	?	-	-	-	?
Cc1cc(C)cc(NC(=O)Cn2nnc(C(=O)NCc3ccc(F)cc3)c2N)c1	-	-	-	21µM	-	?
Cc1ccc(S(=O)(=O)N2CCC(=O)N([C@H](COCc3cccc(C(F)(F)F)c3)C(C)C)CC2)cc1	-	.	.	?	-	16µM
CCN1C(=O)C2(C(C#N)=C(N)Oc3n[nH]c(C(C)C)c32)c2ccccc21 (stereo unspecified)	-	-	-	-	-	-
COCc1nnc(NC(=O)CCn2ccc3ccc(Br)cc32)s1	-	.	.	.	.	.
CCC(NC(=O)c1ccccc1NC(=O)c1ccc(OC)cc1)C(=O)N1CCCC1 (stereo unspecified)	-	-	-	-	-	-
COC(=O)C(C)N1C(=O)S/C(=C/c2ccc(Sc3ccccc3)cc2)C1=O (stereo unspecified)	-	.	.	.	.	.
